Experimental data: PubChem BioAssay AID485344 (National Center for Advancing Translational Sciences (NCATS), 2010)
About 6,900 (2%) of roughly 340,000 compounds were called active. Many of the other results were omitted from the sample, so actives are more common in it than they were. Values without a mark were called inactive. Rule as the data show it: active = inhibition above about 30%; inactive = below that, where a call was filed.

These compounds were tested against D(2) dopamine receptor (Homo sapiens) (UniProt P14416) (assay: HTS Assay for Allosteric Antagonists of the Human D2 Dopamine Receptor: Primary Screen for Antagonists). Details: HEK293 TREx D2 cells, calcium flux, dopamine EC80; at 10 µM; stronger effect = higher value.
Method in brief: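 Calcium flux kinetic readout in an inducible HEK293 TREx D2 line plated overnight at 30 C. After 180 s compound exposure, an EC80 dopamine challenge follows with another 180 s kinetic read to detect antagonism.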
Also: 0% is about no effect.

Sequence of D(2) dopamine receptor (Homo sapiens) (P14416 whole entry, looked up): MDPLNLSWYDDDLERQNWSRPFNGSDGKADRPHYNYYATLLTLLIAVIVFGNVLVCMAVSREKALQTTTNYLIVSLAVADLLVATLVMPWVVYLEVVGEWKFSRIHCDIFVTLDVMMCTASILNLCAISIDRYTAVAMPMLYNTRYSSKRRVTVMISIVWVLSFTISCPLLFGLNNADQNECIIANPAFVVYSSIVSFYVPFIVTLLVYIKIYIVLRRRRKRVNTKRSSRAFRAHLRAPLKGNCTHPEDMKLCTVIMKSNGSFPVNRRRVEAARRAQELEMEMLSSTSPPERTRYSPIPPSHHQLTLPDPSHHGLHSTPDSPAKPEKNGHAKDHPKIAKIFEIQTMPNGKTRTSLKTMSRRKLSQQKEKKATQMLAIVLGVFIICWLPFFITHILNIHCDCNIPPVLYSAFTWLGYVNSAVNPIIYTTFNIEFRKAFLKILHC

Compared with `CC(=O)c1ccccc1NC(=O)C1CC(=O)N(c2ccc3c(c2)OCCO3)C1` (configuration not stated), `COC(=O)c1cccc(NC(=O)c2cccc(N3C(=O)CCC3=O)c2)c1` is higher in inhibition: -6.21% for the first, 0.805% for the second.

Compared with `COc1ccc(OC)c(/C=C/C(=O)c2ccc3c(c2)OCO3)c1`, `Cc1cc(C)cc(C(=O)N2CCN=C2SCc2ccc([N+](=O)[O-])cc2)c1` is lower in inhibition: 6.23% for the first, -7.25% for the second.

Compared with `Cc1nc(N)nc(SCc2ccc([N+](=O)[O-])cc2)c1N`, `Cc1ccc(CNC(=O)COc2ccc(S(=O)(=O)NC(C)C)cc2)cc1` is lower in inhibition: 12.4% for the first, 6.5% for the second.

Going from `COc1cc(F)c(C2=CC(=O)CC(C)(C)C2)cc1F` to `CC1(C)CC(=O)C=C(c2ccc3ncccc3c2)C1`, the inhibition rises from -9.82% to -2.57%.

Going from `COc1ccc([C@@H]2[C@@H]3C(=O)N(C(C)(C)C)C(=O)[C@@H]3[C@]3(Cc4ccccc4)C(=O)N(c4cccc(Br)c4)C(=O)N23)cc1` to `Cn1nc(C(=O)OCC(=O)N(Cc2ccccc2)C(C)(C)C)c2ccccc2c1=O`, the inhibition falls from -3.44% to -16.5%.

Going from `Cc1cc(S(=O)(=O)NC2CCCCC2)ccc1OCC(=O)NCc1cccnc1` to `CCOc1ccc(C(=O)NCC(=O)N2CCCCCCC2)cc1OCC`, the inhibition falls from -3.46% to -3.78%.

First: Cc1cccc(C(=O)NCc2nnc(SC(C)C(=O)Nc3nnc(C)s3)n2C)c1 (configuration not stated)
Second: Cc1cc(C)cc(C(=O)NCC(=O)OCC(=O)N2CCCCC2)c1
The inhibition of the first is higher: 8.11% for the first, 1.51% for the second.

First: CCN(CC(=O)Nc1c(F)cccc1F)C(=O)C1CCC1
Second: OCCC#Cc1ccc(CN2CCN(Cc3ccsc3)C(CCO)C2)cc1 (configuration not stated)
The inhibition of the first is lower: -5.66% for the first, 6.27% for the second.

First: N/C(=N\OC(=O)/C=C/c1ccccc1)c1ccc(Br)cc1
Second: N/C(=N\OC(=O)N1c2ccccc2Sc2ccccc21)c1ccc(Br)cc1
The inhibition of the first is higher: -2.34% for the first, -13.7% for the second.

Compared with `OCCC1CN(Cc2ccccc2-c2ccco2)CCN1Cc1ccsc1` (configuration not stated), `OCCC1CN(Cc2cnc(-c3ccccc3)s2)CCN1CCc1ccccc1` (configuration not stated) is higher in inhibition: -17.4% for the first, -6.7% for the second.

In the case of `OCCC1CN(Cc2ccc(Oc3ncccn3)cc2)CCN1CCc1ccccc1` (configuration not stated), the inhibition is reported as -20.6%.

For `Nc1nc(SCc2ccc([N+](=O)[O-])cc2)c2ncn(C3OC(CO)C(O)C3O)c2n1` (configuration not stated), the inhibition was 36.3% (active).
For `Cc1ccc(C)c(NS(=O)(=O)c2ccc(OCC(=O)NCc3cccnc3)cc2)c1`, the inhibition was 42.3% (active).
With `COc1cc(OC)cc(C(=O)NCC(=O)N2CCCCCCC2)c1` the inhibition was 33.6% (active).
`N/C(=N\OC(=O)c1ccc2c(c1)OCO2)c1ccc(Br)cc1` was tested, and the inhibition was 46.1% (active).
In the case of `OCCC1CN(Cc2cccc(O)c2)CCN1CCc1ccccc1` (configuration not stated), the inhibition is reported as 54.8% (active).
In the case of `OCCC1CN(Cc2cccc(OC3CCCC3)c2)CCN1Cc1ccsc1` (configuration not stated), the inhibition is reported as 65.5% (active).
